Holding throughout (assay): DAPPL (digital affinity profiling via proximity ligation, sequencing); 10 mM Tris-HCl pH 7.5, 50 mM NaCl, 1 mM DTT, 4% glycerol, room temperature, 30 min; GST-TFs on glutathione beads, 16-mer random dsDNA library, 0.1% formaldehyde crosslink after washing; high values mean tight binding
What all share (details): protein: recombinant; tags: N-terminal GST; dsDNA, one strand shown

One assay concerns the target T1, ELK1 (Homo sapiens, UniProt P19419 1-428).
T1 sequence: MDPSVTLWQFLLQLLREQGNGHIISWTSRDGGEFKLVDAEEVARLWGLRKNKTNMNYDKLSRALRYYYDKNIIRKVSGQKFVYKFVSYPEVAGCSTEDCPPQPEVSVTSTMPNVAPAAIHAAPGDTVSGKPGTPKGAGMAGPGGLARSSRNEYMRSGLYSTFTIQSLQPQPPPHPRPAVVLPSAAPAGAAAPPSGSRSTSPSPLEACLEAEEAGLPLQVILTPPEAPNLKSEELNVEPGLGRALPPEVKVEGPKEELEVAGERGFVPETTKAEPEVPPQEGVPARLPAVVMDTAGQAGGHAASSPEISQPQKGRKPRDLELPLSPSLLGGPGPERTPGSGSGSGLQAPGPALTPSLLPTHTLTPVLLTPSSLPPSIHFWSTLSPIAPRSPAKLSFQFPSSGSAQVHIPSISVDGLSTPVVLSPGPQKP
A digest of the protocol: (§1)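 GST fusions of human transcription factors were expressed in yeast and captured with glutathione beads. Once given DNA barcodes and pooled alongside a tag-only sample, they were incubated for 30 min at room temperature with 200 nmole of a random double-stranded 16-mer DNA library in Tris/NaCl/DTT/glycerol buffer, then washed, crosslinked (0.1% formaldehyde), proximity-ligated, PCR-amplified and sequenced on an Illumina NextSeq500. The binding signal of each hexamer is its read frequency for a factor divided by its frequency for the tag-only sample.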

In the next assay the target is SPIB (Homo sapiens, UniProt Q01892 1-262). A digest of the protocol: as §1
Another assay deals with ETV5 (Homo sapiens, UniProt P41161 1-510). A digest of the protocol:
as §1

For a further assay, the target named is ELF4 (Homo sapiens, UniProt Q99607 1-663). In outline: as §1
The next assay addresses T2, ELK4 (Homo sapiens, UniProt P28324-2 1-405).
T2 sequence: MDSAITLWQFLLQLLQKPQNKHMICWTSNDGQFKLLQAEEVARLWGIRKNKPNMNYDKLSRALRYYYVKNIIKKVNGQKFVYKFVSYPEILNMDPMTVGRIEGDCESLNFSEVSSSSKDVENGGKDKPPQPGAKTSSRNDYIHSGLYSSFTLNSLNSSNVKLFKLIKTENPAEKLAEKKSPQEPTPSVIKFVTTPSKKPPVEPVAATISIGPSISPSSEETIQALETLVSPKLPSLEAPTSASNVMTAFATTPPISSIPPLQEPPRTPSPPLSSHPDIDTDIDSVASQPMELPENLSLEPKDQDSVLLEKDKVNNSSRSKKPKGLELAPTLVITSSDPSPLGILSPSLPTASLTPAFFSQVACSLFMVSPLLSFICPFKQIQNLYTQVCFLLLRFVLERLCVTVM
In outline:
as §1

Another assay concerns the target T3, ETV2 (Homo sapiens, UniProt O00321 1-342).
T3 sequence: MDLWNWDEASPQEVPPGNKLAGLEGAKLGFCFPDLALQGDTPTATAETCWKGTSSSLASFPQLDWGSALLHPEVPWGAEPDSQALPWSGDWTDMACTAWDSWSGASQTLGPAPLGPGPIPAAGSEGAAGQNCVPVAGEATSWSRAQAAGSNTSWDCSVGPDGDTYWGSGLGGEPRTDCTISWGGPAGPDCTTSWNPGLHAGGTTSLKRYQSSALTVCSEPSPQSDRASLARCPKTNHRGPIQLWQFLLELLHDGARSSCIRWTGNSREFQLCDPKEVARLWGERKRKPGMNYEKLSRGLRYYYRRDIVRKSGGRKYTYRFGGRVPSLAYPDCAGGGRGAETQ
In outline:
as §1

The next assay deals with T4, ERF (Homo sapiens, UniProt P50548 1-548).
T4 sequence: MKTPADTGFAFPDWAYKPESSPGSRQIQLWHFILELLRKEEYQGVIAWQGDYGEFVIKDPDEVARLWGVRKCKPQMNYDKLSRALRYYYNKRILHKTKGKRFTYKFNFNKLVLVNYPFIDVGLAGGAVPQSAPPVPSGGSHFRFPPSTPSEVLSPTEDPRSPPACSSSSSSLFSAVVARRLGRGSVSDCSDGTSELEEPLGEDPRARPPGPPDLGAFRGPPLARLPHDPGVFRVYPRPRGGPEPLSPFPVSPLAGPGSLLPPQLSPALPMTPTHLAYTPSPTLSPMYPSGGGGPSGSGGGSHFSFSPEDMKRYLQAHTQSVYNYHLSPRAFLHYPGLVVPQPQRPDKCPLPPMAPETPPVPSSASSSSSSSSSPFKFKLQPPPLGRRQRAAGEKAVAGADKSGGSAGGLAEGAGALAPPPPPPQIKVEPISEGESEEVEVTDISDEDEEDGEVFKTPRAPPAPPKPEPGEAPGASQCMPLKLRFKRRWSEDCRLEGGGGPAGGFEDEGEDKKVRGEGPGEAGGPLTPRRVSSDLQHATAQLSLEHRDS
A digest of the protocol:
as §1

A further assay has as its target T5, ETS2 (Homo sapiens, UniProt P15036 1-469).
T5 sequence: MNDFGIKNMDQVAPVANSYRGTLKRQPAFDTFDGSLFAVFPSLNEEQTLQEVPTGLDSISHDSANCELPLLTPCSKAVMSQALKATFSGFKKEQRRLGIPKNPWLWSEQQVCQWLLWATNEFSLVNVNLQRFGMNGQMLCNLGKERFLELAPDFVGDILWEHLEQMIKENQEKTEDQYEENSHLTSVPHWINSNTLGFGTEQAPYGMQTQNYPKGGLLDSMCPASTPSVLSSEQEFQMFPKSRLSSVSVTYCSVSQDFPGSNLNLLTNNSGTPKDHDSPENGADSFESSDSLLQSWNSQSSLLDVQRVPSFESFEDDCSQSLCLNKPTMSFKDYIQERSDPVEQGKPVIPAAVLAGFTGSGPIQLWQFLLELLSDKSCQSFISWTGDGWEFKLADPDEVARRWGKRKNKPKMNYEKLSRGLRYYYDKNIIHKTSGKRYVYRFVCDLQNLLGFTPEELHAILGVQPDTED
A digest of the protocol:
as §1

The target in another assay is T6, ETV3 (Homo sapiens, UniProt P41162-2 1-143).
T6 sequence: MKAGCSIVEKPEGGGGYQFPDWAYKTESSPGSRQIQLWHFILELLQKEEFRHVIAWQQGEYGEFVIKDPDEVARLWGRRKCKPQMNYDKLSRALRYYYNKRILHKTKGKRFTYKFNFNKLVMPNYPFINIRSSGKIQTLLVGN
In outline:
as §1

In a further assay the target is ETV6 (Homo sapiens, UniProt P41212 1-452). A digest of the protocol:
as §1

The target in a further assay is T7, GABPA (Homo sapiens, UniProt Q06546 1-454).
T7 sequence: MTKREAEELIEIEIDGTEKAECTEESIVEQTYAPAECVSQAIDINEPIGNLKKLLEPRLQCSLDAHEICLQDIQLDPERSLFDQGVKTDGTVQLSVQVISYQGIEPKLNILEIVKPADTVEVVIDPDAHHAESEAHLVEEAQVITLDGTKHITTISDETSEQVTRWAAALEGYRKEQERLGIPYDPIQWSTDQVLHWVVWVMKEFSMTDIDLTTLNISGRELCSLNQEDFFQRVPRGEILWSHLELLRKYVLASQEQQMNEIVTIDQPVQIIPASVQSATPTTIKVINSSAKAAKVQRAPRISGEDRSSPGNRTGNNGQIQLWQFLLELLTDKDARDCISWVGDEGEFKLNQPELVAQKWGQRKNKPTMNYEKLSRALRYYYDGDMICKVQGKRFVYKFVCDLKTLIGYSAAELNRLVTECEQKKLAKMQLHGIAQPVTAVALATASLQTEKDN
In outline: as §1

The next assay has as its target T8, ERG (Homo sapiens, UniProt P11308 1-479).
T8 sequence: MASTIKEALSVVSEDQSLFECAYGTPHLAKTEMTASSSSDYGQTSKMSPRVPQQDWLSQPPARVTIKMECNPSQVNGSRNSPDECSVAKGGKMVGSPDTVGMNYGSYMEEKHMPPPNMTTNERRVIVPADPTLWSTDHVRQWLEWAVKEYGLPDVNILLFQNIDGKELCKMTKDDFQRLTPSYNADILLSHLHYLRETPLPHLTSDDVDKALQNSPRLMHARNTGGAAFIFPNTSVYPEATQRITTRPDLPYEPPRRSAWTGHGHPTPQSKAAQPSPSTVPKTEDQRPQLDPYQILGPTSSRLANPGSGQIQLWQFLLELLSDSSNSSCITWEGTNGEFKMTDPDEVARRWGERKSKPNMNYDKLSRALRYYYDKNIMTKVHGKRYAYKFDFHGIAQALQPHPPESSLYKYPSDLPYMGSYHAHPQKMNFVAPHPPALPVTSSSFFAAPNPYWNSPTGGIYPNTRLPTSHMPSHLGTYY
In outline:
as §1

Another assay addresses ELF1 (Homo sapiens, UniProt P32519 1-619). In outline:
as §1

The next assay has as its target T9, EHF (Homo sapiens, UniProt Q9NZC4 1-300).
T9 sequence: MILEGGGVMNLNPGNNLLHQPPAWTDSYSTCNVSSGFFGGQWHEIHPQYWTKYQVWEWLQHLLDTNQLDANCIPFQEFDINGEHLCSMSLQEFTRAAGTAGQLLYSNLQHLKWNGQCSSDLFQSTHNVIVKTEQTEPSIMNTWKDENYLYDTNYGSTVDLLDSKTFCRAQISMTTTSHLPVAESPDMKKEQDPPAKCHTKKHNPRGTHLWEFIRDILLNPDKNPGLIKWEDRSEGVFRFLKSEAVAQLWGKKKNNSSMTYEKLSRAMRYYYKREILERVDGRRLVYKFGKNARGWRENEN
A digest of the protocol: as §1

Another assay addresses T10, FEV (Homo sapiens, UniProt Q99581 1-238).
T10 sequence: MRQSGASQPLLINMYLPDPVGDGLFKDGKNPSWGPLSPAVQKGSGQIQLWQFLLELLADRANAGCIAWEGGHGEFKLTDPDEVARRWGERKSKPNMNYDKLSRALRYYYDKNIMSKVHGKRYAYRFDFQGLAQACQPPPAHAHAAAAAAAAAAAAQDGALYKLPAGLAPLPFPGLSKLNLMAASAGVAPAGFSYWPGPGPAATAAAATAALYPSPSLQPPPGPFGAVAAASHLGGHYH
A digest of the protocol: as §1

The target of the next assay is T11, ETV3L (Homo sapiens, UniProt Q6ZN32 1-361).
T11 sequence: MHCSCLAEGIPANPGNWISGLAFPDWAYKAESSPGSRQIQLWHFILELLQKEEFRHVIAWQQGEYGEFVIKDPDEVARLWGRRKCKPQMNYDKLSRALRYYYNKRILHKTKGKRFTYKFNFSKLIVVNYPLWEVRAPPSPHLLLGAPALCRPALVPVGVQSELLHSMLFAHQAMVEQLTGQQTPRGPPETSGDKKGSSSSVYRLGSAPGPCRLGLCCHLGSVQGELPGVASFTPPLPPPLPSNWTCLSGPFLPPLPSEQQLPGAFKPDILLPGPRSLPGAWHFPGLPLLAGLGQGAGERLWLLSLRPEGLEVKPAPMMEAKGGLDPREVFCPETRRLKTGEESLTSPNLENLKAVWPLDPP
In outline: as §1

The target in a further assay is T12, ETV7 (Homo sapiens, UniProt Q9Y603 1-341).
T12 sequence: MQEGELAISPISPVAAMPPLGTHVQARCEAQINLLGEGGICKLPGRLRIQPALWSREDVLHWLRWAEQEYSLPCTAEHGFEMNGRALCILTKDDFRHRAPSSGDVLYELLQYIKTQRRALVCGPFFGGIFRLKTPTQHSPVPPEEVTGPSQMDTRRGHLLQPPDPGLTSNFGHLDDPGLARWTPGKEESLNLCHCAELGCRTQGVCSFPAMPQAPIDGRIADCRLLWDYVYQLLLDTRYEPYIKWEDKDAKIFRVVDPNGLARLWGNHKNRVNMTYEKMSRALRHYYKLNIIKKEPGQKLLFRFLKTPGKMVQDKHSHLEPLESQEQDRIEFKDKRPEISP
In outline:
as §1

ELF4, sequence (Q99607 whole entry): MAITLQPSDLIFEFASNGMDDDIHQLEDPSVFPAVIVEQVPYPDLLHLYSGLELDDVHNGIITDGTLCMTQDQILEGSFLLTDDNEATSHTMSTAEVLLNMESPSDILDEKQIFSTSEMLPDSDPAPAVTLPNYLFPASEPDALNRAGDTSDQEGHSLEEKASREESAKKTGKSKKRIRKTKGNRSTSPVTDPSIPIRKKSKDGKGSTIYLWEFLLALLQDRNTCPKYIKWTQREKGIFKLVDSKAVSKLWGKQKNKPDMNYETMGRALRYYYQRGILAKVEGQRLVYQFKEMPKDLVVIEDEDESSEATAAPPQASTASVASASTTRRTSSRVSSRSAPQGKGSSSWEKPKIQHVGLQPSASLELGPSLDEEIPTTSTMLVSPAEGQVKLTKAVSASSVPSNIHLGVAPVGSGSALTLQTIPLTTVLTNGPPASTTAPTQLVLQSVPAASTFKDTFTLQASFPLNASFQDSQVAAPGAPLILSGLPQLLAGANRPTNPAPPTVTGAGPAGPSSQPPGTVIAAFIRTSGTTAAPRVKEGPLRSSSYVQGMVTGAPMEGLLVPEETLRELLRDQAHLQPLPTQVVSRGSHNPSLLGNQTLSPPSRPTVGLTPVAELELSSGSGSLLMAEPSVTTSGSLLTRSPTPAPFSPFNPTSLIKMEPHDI
ETV5, sequence (P41161 whole entry): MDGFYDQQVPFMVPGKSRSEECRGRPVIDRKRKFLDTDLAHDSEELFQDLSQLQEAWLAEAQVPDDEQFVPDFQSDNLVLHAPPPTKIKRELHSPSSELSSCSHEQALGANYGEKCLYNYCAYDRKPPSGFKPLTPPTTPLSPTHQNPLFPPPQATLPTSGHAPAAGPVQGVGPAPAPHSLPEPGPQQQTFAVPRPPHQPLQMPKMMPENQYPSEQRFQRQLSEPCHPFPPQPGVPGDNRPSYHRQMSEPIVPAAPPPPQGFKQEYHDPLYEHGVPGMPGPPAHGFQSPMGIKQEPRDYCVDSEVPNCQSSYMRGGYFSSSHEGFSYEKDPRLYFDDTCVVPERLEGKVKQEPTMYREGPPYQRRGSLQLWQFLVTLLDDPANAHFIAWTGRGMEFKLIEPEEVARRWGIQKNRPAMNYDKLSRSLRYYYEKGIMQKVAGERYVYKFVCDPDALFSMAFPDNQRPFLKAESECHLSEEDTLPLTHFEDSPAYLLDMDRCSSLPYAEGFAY
SPIB, sequence (Q01892 whole entry): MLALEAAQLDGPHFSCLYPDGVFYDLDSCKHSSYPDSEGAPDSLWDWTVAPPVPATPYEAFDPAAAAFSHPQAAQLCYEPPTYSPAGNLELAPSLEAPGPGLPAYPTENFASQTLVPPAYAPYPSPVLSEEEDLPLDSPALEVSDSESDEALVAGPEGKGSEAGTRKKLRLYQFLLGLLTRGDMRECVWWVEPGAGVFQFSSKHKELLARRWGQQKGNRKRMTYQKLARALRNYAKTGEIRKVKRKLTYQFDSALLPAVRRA
ELF1, sequence (P32519 whole entry): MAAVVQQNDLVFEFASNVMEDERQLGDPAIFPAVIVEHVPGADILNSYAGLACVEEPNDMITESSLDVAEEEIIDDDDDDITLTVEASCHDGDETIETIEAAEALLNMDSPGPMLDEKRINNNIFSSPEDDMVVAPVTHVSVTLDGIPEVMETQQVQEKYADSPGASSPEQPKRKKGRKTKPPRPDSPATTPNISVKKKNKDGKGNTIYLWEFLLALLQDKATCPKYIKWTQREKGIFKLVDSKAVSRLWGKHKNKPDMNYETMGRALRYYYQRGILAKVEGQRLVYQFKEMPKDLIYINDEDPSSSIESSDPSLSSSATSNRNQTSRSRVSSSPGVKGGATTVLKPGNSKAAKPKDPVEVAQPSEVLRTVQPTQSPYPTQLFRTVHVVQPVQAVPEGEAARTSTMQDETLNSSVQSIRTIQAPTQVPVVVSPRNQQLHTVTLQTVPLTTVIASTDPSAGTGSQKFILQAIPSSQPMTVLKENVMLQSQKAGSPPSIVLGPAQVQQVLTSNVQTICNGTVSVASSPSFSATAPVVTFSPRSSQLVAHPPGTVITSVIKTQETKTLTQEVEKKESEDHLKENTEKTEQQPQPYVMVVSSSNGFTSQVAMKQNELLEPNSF
ETV6, sequence (P41212 whole entry): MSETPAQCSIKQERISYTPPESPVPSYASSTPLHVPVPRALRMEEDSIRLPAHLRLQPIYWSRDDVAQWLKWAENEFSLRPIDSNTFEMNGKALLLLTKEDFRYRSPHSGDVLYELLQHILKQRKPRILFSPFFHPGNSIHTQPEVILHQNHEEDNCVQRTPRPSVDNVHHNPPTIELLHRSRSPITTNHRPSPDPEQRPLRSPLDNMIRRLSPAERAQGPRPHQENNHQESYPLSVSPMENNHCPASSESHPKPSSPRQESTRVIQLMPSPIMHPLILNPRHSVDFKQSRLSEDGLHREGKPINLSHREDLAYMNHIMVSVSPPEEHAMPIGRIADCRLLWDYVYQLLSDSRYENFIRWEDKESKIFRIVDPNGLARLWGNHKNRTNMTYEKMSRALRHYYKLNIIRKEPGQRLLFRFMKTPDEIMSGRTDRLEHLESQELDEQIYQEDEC

In the case of TGTGCG, the binding signal was 1.08 fold enrichment (6-mer frequency, TF over GST control) with ELK1; 1.01 fold enrichment (6-mer frequency, TF over GST control) with SPIB; 1.04 fold enrichment (6-mer frequency, TF over GST control) with ETV5; 1.01 fold enrichment (6-mer frequency, TF over GST control) in the assay with ELF4; 1.14 fold enrichment (6-mer frequency, TF over GST control) in the assay with ELK4; 1.2 fold enrichment (6-mer frequency, TF over GST control) in the assay with ETV2. For the same sequence, the binding signal in the assay with ERF was 1.06 fold enrichment (6-mer frequency, TF over GST control); with ETS2, 1.05 fold enrichment (6-mer frequency, TF over GST control); in the assay with ETV3, 1.04 fold enrichment (6-mer frequency, TF over GST control); with ETV6, 1.06 fold enrichment (6-mer frequency, TF over GST control).
ACAGCA: the binding signal is 1.03 fold enrichment (6-mer frequency, TF over GST control) in the assay with ELK1; 1.08 fold enrichment (6-mer frequency, TF over GST control) with GABPA; 1 fold enrichment (6-mer frequency, TF over GST control) with ERG; 1.06 fold enrichment (6-mer frequency, TF over GST control) with ELF1; 1.03 fold enrichment (6-mer frequency, TF over GST control) in the assay with EHF; 1 fold enrichment (6-mer frequency, TF over GST control) with FEV. The binding signal with ETV5 is 1.03 fold enrichment (6-mer frequency, TF over GST control); with ELF4, 1.04 fold enrichment (6-mer frequency, TF over GST control); in the assay with ELK4, 1.02 fold enrichment (6-mer frequency, TF over GST control); in the assay with ETV2, 1.06 fold enrichment (6-mer frequency, TF over GST control); in the assay with ERF, 1.07 fold enrichment (6-mer frequency, TF over GST control); in the assay with ETV3L, 1.06 fold enrichment (6-mer frequency, TF over GST control). The binding signal in the assay with ETS2 was 1.09 fold enrichment (6-mer frequency, TF over GST control); in the assay with ETV7, 1.15 fold enrichment (6-mer frequency, TF over GST control).

The values are drawn from PMC7862700, “An all-to-all approach to the identification of sequence-specific readers for epigenetic DNA modifications on cytosine”.
